Screening results as filed in PubChem.
This is a sample that favours compounds with a hit; in the whole collection about 2.4% have one here.
D2 antag: HTS Assay for Allosteric Antagonists of the Human D2 Dopamine Receptor: Primary Screen for Antagonists; D(2) dopamine receptor (Homo sapiens), P14416; HEK293 TREx D2 cells, calcium flux, dopamine EC80; inhibition, % at 10 µM; 2% of 340,000 active; in the data active = inhibition above about 30%; inactive = below that, where a call was filed; also: 0% is about no effect
Target sequence (P14416 whole entry, looked up): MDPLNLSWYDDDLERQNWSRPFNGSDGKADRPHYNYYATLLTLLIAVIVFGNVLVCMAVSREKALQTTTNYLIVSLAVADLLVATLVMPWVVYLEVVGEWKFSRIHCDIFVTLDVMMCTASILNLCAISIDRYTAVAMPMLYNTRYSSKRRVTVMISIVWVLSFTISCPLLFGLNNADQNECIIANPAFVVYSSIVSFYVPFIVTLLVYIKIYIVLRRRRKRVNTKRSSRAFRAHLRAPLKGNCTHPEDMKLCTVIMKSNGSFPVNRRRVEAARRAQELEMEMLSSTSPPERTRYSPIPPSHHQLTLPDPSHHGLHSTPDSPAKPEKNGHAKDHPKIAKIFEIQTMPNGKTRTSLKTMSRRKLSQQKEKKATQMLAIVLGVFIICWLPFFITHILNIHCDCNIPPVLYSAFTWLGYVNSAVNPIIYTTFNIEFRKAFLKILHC
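Inhibition of EC80 dopamine-driven calcium flux, recorded kinetically, defines activity here; cells are a tetracycline-induced HEK293 T-REx line expressing force-coupled D2.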
D2 PAM-1: Beta-Arrestin HTS for Positive Allosteric Modulators of the Human D2 Dopamine Receptor: Potentiators; 0.23% of 360,000 active; DiscoveRx D2 beta-arrestin cells, luminescence, 90 min; 100% = 57 uM dopamine signal; potentiation, % (concentration not given with the values); in the data active = potentiation above about 50%; inconclusive = mostly about 30% to 49%
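D2 cells co-treated with compound plus 50 nM dopamine (EC20) for 90 min at 37 deg C to detect potentiation. Beta-arrestin recruitment was read as enzyme-fragment luminescence after 1 h at ambient temperature. Full response was set by 57 uM dopamine.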
D2 ag-1: Beta-Arrestin HTS for Positive Allosteric Modulators of the Human D2 Dopamine Receptor: Agonists. D(2) dopamine receptor (Homo sapiens), P14416. DiscoveRx PathHunter D2 beta-arrestin, luminescence, 90 min; 100% = 57 uM dopamine signal. activation, % (no concentration beside the values). 0.084% of 360,000 active; in the data active = activation above about 40%; inconclusive = between about 15% and that limit
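DiscoveRx PathHunter D2 beta-arrestin cells (2,100/well) attached overnight, then compound-stimulated 90 min at 37 C in HBSS/10 mM HEPES/0.1% Tween-20 buffer; beta-galactosidase complementation read by luminescence after 1 h at ambient temperature. Dopamine 57 uM final (EC100) as control.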
D2 ag-2: HTS Assay for Allosteric Agonists of the Human D2 Dopamine Receptor: Primary Screen for Agonists. HEK293 T-REx D2 cells, calcium flux agonist mode. activation, % at 2 µM. 0.53% of 340,000 active. AID 485358, 2010;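 active = activation over 3 SD above normal in the single-dose calcium agonist read, cut at about 30% in these data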; also: 0% is about no effect
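HEK293 Trex D2 cells, tetracycline-induced, o/n 30 C 5% CO2; no-wash Ca dye, RT 30–90 min; 10-cycle baseline, 23 nl cpd added, kinetic Ca read 180 s; agonist hits = positive Ca response.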
D2 PAM-2: HTS Assay for Positive Allosteric Modulators of the Human D2 Dopamine Receptor: Primary Screen for Potentiators; HEK293 T-REx D2, calcium flux, EC20 dopamine potentiation; potentiation, % at 10 µM; 0.34% of 340,000 active;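 active = potentiation over 3 SD above the plate norm, cut at about 30% in these data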; also: 0% is about no effect
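Tetracycline-induced Hek293 Trex D2 cells, force-coupled to calcium, loaded with no-wash calcium dye. Compound added with 180 s kinetic read for agonism, then EC20 dopamine and a further 180 s read for potentiation.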
* hit, by the source's call; ? = inconclusive; . = no result given; ! = a repeat was not active.

SMILES	D2 antag	D2 PAM-1	D2 ag-1	D2 ag-2	D2 PAM-2
CC1=CC(C)(C)N(C(=O)CN2C(=O)CCC2=O)c2ccc(C)cc21	30*	-2	-2	-1	11
C[C@H](CS)C(=O)N1CCC[C@H]1C(=O)O	30*	-6	2	1	13
Cc1ccc(NC(=O)CSc2nccn2C2CCCC2)cc1Cl	.	.	.	0	5
CC1CCN(S(=O)(=O)c2ccc3c(c2)N(CC(=O)N2CCN(c4ccc(Cl)cc4)CC2)C(=O)CO3)CC1	.	.	.	0	-7
Cc1ccc(/C=N/Nc2nncc(-c3ccccc3)n2)o1	51*	-3	-4	0	-10
NC(=O)C1CCN(S(=O)(=O)c2ccc(N3CCCCS3(=O)=O)cc2)CC1	.	.	.	3	3
CC(C)c1ccc(NC(=O)C2CCN(S(=O)(=O)c3ccc4c(c3)NC(=O)CO4)CC2)cc1	-4	-14	1	0	-14
COc1ccc(C(NC(=O)C2CCN(CCOc3ccc(F)cc3)CC2)c2cccs2)cc1 (stereo unspecified)	.	-17	-4	.	.
O=C(NCC(c1ccco1)N1CCCC1)c1cn(Cc2ccccc2)nc1-c1ccccc1 (stereo unspecified)	-6	-23	0	0	-5
Cc1ccc(NC(=O)N2CCN(c3ncccc3C(F)(F)F)CC2)cc1	37*	-28	-2	0	-13
c1nc(NCC2(N3CCOCC3)CCCCC2)c2ccsc2n1	-3	-8	-1	-2	38*
COCCn1c(=O)[nH]c2cc(C(=O)NCCCN3CCN(c4ccc(F)cc4)CC3)ccc2c1=O	58*	-8	5	35*	-30
COc1ccc(CCNC(=O)CSCc2nc(-c3ccc(OC)c(OC)c3)oc2C)cc1OC	.	.	.	-2	-6
CCN(CC)S(=O)(=O)c1cc(NC(=O)C(C)N2CCN(Cc3ccc4c(c3)OCO4)CC2)ccc1C (stereo unspecified)	84*	-53	-5	-1	-26
O=C1c2ccccc2C(O)N1Cc1cccs1 (stereo unspecified)	47*	-1	-3	0	5
Cc1ccc(C)c(N2CCN(CCCNC(=O)C3COc4ccccc4C3)CC2)c1 (stereo unspecified)	.	.	.	1	-24
O=C1COc2ccc(C(=O)COC(=O)c3ccc([N+](=O)[O-])cc3Cl)cc2N1	3	51*	?	1	-13
CC(C)Nc1nc(Cl)nc(NN(C)c2nc(N(C)C)nc(N(C)C)n2)n1	34*	0	-4	-1	-9
COCCNc1nc(N2CCCCC2)c2cnn(C)c2n1	-16	-10	-4	0	36*
COc1ccc(OCCOC(=O)c2ccc(F)c(S(=O)(=O)N3CCOCC3)c2)cc1	49*	-1	3	18	3
CC(=O)c1ccc2c(c1)C1C=CCC1C(c1ccncc1)N2 (stereo unspecified)	7	86*	6	7	2
Nc1oc2ccccc2c1C(=O)Cc1ccccc1O[C@@H]1O[C@H](CO)[C@@H](O)[C@H](O)[C@H]1O	-4	-6	-5	1	8
O=c1[nH]c2c(c(=O)[nH]1)CCC2	37*	0	-5	1	-2
COC(=O)c1ccccc1NS(=O)(=O)c1ccc(NC(C)=O)cc1	-7	-1	-2	1	17
COc1ccc(NC(=O)c2ccc3c(SCC(=O)O)c4c(nc3c2)CCC4)c(OC)c1	.	.	.	-1	-6
SMILES	D2 antag	D2 PAM-1	D2 ag-1	D2 ag-2	D2 PAM-2
CC(=O)c1cccc(NC(=O)C(C)OC(=O)c2ccc(-n3cnnn3)cc2)c1 (stereo unspecified)	-13	-8	-1	-1	-4
O=C(Oc1ccc(Cl)c2ccccc12)N1CCCCC1	56*	-14	-2	-1	-2
Cc1cnc(C(=O)N2CCN(S(=O)(=O)c3cc(C(F)(F)F)cc(C(F)(F)F)c3)CC2)cn1	.	0	2	.	.
O=C(Nc1cccc(C(F)(F)F)c1)C1=CC=CN2CCS(=O)(=O)N=C12	-31	-5	-3	0	4
CC(C)Cn1cnc2c1c(=O)n(CC(=O)NC(=O)NC(C)(C)C)c(=O)n2Cc1ccccc1	14	2	-3	0	31*
CCOC(=O)C1=C(CN2CCN(c3ccc(C)cc3C)CC2)NC(=O)NC1c1ccc(OC)cc1 (stereo unspecified)	.	.	.	.	-7
CCSc1nnc2c(n1)OC(c1ccc(C)s1)Nc1ccccc1-2 (stereo unspecified)	.	.	.	0	-4
CC(C)CN1CCC(=O)N([C@H](CN=[N+]=[N-])Cc2ccccc2)CC1	-6	-4	-2	0	-4
CCc1nn(Cc2cccc(F)c2)c(=O)c2cc3cc(C)ccc3n12	.	.	.	1	2
CC1(C(=O)NC(=S)NNC(=O)c2ccncc2)CCCCC1	34*	-28	-14	10	-3
NS(=O)(=O)c1ccc(CCNC(=O)CNC(=O)c2ccc(Br)o2)cc1	66*	-5	-3	0	-25
Cc1cc(/C=N/n2cnnc2)c(C)n1-c1ccc(C(=O)O)cc1	3	-3	-1	-1	6
O=C(COC(=O)CCS(=O)(=O)c1ccc(F)cc1)NC1CCCCC1	11	-3	-3	0	-7
COc1cc(C(=O)OC(C)CN2CCOCC2)cc(OC)c1OC (stereo unspecified)	40*!	-13	-1	-1	1
Cc1c(C(=O)Nc2cccc(Cl)c2)oc2ccc(S(=O)(=O)N(C)C3CCCCC3)cc12	.	.	.	.	-3
O=C(COc1ccccc1Cl)Nc1ccccc1C(=O)Nc1cccc(C(=O)O)c1	31*	-4	-1	0	-1
COc1ccccc1N1CCN(CC(O)c2c(C)[nH]c3ccccc23)CC1 (stereo unspecified)	65*	-33	-4	0	-13
CCc1ccc(-c2cc(C)no2)cc1S(=O)(=O)N1CCN(c2ccc(OC)cc2)CC1	5	-3	0	1	2
CCN1CCCC1CNC(=O)c1ccc(Sc2ccccc2Cl)c([N+](=O)[O-])c1 (stereo unspecified)	72*	-9	-1	0	-18
CCC1CN(C(=O)N2CCC(C(=O)Nc3cc(C)ccc3C)CC2)c2ccccc2O1 (stereo unspecified)	.	.	.	-1	-1
Cc1cc2oc(C(=O)Nc3ccc(S(=O)(=O)Nc4nccs4)cc3)cc(=O)c2cc1Cl	34*	-3	-2	0	-4
CCOC(=O)c1ccc(NC(=O)CSc2nnc(CNc3ccc(C)cc3)n2C)cc1	-9	50*	0	1	-6
